# Publication PMC13541613, “GHT-SELEX demonstrates unexpectedly high intrinsic sequence specificity and complex DNA binding of many human transcription factors”
# Biological target: ZNF721 full-length (Homo sapiens, UniProt Q8TF20-2 1-923)
# Test: HT-SELEX; 20 mM HEPES pH 7, 140 mM KCl, 5 mM NaCl, 1 mM K2HPO4, 2 mM MgSO4, 100 uM EGTA, ZnSO4, 0.1% Tween20; room temperature, 1 h; high values mean tight binding
# Settings: protein: ivt; tags: eGFP (N-terminal); dsDNA, one strand shown
# How it was run: (§1)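 The binding signal is a relative k-mer count in selected reads, and higher values mean tighter binding. To obtain these reads, bead-bound tagged transcription factor (full-length or DNA-binding-domain fragment, produced in HEK293 lysate or cell-free extract) was mixed with a randomized 40-base DNA library for 1 h at room temperature in low-stringency HEPES/KCl buffer with Tween20. Bound DNA was recovered by washing and heat elution, PCR-amplified through successive cycles and sequenced on Illumina (~3 million 60 bp reads per sample).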
# ZNF721 full-length, sequence (Q8TF20 other isoform, or with tags, fused parts or gaps): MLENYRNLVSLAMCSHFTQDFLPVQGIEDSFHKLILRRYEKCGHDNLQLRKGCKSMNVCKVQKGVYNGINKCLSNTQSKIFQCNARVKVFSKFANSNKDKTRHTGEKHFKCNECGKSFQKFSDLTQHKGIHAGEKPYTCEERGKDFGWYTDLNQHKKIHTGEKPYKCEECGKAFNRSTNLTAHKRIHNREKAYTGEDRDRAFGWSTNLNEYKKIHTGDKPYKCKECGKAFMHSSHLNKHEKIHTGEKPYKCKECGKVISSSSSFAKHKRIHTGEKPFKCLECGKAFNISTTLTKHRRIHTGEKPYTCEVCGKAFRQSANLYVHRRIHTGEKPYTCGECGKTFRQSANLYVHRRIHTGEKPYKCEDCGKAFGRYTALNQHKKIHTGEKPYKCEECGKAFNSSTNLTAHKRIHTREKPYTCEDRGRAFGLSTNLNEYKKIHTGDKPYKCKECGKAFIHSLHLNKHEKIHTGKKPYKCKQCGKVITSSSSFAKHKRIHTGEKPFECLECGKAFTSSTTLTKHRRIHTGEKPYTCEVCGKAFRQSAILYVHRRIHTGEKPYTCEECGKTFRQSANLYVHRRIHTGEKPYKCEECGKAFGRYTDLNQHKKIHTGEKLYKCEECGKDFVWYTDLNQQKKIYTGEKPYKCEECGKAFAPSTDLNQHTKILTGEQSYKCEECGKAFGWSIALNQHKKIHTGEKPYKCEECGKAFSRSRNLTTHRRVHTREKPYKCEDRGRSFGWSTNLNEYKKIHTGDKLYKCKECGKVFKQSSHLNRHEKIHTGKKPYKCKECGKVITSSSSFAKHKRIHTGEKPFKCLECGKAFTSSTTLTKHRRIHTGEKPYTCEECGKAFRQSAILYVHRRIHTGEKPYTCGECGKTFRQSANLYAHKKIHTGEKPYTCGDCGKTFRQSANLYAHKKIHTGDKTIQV
row,Sequence,binding signal [relative 10-mer count]
1,CCTACCCACC,0.124
2,AGAAAAAAAG,0.118
3,CCCGCCCCTC,0.127
4,CACCCCATCC,0.11
5,AGGGGAGGGG,0.13
6,CCCCCCCCAC,0.257
7,CCGAAAAAAG,0.106
8,CACCTCCCCC,0.188
9,TCCCCCACCA,0.114
10,CCACACCCCA,0.124
11,GGGGTGGGCA,0.11
12,CCCCTCCCCG,0.128
13,CCCATCCCCC,0.185
14,ACCCCACCGC,0.106
15,AGGTGGGTGG,0.149
16,CGCCCCCTCC,0.135
17,CGAAAAAAAA,0.137
18,AGCGTATCCA,0.221
19,CCCCACCATC,0.111
20,AACCCCACCC,0.141

row,Sequence,binding signal [relative 10-mer count]
1,GAAAAAAGCA,0.344
2,ATAGCTTCAT,0.118
3,AAGGGGTGGG,0.102
4,AAAAAAGCGT,0.276
5,CCACCCAACC,0.151
6,AAGCAGCGTA,0.162
7,AGCTTTTTTC,0.449
8,CCCATCCACC,0.103
9,TGTGTATGAA,0.169
10,AAGCGTATCC,0.108
11,ATCCCACCCC,0.123
12,CTCCCCCCAC,0.148
13,GCATACCCAC,0.132
14,ACCCACCGCC,0.114
15,CCCCCAGCCC,0.146
16,CCACCGACCC,0.107
17,AAAAGCTGCA,0.114
18,GAAAAAAAGC,0.29
19,ACCCCCCGCC,0.137
20,CCACCATCCC,0.162

# Biological target: ZNF721 DBD1 (Homo sapiens, UniProt Q8TF20-2 29-461)
# Sequence (Q8TF20 17-449): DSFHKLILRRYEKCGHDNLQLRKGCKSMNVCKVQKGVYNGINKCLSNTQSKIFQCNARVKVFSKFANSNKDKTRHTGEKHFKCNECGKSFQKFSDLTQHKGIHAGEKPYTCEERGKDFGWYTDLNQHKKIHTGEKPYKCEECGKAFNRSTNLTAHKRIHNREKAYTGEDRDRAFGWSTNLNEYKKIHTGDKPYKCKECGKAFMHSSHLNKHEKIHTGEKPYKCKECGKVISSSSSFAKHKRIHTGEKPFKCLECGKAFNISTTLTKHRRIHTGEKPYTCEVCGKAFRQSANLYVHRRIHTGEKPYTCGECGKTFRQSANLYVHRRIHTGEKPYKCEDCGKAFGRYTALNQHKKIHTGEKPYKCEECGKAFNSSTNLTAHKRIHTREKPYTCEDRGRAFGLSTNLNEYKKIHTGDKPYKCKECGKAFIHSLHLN
# Test: as above
# Settings: protein: ivt; tags: eGFP (N-terminal); dsDNA, one strand shown
# How it was run: as §1
row,Sequence,binding signal [relative 10-mer count]
1,CCTACCCACC,0.00546
2,AGAAAAAAAG,0.0217
3,CCCGCCCCTC,0.00633
4,CACCCCATCC,0.00372
5,AGGGGAGGGG,0.00665
6,CCCCCCCCAC,0.0089
7,CCGAAAAAAG,0.016
8,CACCTCCCCC,0.00798
9,TCCCCCACCA,0.00527
10,CCACACCCCA,0.00472
11,GGGGTGGGCA,0.00381
12,CCCCTCCCCG,0.00527
13,CCCATCCCCC,0.00716
14,ACCCCACCGC,0.00408
15,AGGTGGGTGG,0.00642
16,CGCCCCCTCC,0.00605
17,CGAAAAAAAA,0.0159
18,AGCGTATCCA,0.0368
19,CCCCACCATC,0.00477
20,AACCCCACCC,0.00294

row,Sequence,binding signal [relative 10-mer count]
1,GAAAAAAGCA,0.0533
2,ATAGCTTCAT,0.158
3,AAGGGGTGGG,0.00546
4,AAAAAAGCGT,0.0607
5,CCACCCAACC,0.00674
6,AAGCAGCGTA,0.00124
7,AGCTTTTTTC,0.217
8,CCCATCCACC,0.00569
9,TGTGTATGAA,0.203
10,AAGCGTATCC,0.0756
11,ATCCCACCCC,0.00573
12,CTCCCCCCAC,0.00794
13,GCATACCCAC,0.00899
14,ACCCACCGCC,0.00482
15,CCCCCAGCCC,0.00587
16,CCACCGACCC,0.00482
17,AAAAGCTGCA,0.0533
18,GAAAAAAAGC,0.0712
19,ACCCCCCGCC,0.00555
20,CCACCATCCC,0.0055

# Biological target: ZNF721 DBD2 (Homo sapiens, UniProt Q8TF20-2 395-923)
# Sequence (Q8TF20 383-911): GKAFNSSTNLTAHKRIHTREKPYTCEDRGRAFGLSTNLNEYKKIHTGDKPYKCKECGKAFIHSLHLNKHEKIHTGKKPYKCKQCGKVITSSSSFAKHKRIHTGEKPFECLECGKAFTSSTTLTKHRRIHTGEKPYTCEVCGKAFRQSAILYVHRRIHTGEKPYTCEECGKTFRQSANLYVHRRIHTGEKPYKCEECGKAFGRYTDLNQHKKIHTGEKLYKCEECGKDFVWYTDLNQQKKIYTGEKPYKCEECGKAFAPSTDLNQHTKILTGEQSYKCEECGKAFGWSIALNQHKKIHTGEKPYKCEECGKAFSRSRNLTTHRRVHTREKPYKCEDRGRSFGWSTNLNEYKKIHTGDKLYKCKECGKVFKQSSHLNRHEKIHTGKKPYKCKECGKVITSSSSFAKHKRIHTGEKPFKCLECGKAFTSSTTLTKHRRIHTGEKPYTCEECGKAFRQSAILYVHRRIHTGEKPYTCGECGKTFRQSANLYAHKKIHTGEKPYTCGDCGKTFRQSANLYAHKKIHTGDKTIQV
# Test: as above
# Settings: protein: ivt; tags: eGFP (N-terminal); dsDNA, one strand shown
# How it was run: as §1
row,Sequence,binding signal [relative 10-mer count]
1,CCTACCCACC,0.0101
2,AGAAAAAAAG,0.035
3,CCCGCCCCTC,0.00144
4,CACCCCATCC,0.00575
5,AGGGGAGGGG,0.00479
6,CCCCCCCCAC,0.00539
7,CCGAAAAAAG,0.0415
8,CACCTCCCCC,0.00443
9,TCCCCCACCA,0.00407
10,CCACACCCCA,0.00503
11,GGGGTGGGCA,0.00395
12,CCCCTCCCCG,0.00216
13,CCCATCCCCC,0.00312
14,ACCCCACCGC,0.00336
15,AGGTGGGTGG,0.00443
16,CGCCCCCTCC,0.00407
17,CGAAAAAAAA,0.0695
18,AGCGTATCCA,0.31
19,CCCCACCATC,0.00563
20,AACCCCACCC,0.00156

row,Sequence,binding signal [relative 10-mer count]
1,GAAAAAAGCA,0.15
2,ATAGCTTCAT,0.00288
3,AAGGGGTGGG,0.00395
4,AAAAAAGCGT,0.0512
5,CCACCCAACC,0.00551
6,AAGCAGCGTA,0.201
7,AGCTTTTTTC,0.00467
8,CCCATCCACC,0.00827
9,TGTGTATGAA,0.00228
10,AAGCGTATCC,0.00863
11,ATCCCACCCC,0.00168
12,CTCCCCCCAC,0.00419
13,GCATACCCAC,0.154
14,ACCCACCGCC,0.00455
15,CCCCCAGCCC,0.00252
16,CCACCGACCC,0.0036
17,AAAAGCTGCA,0.00312
18,GAAAAAAAGC,0.0678
19,ACCCCCCGCC,0.00384
20,CCACCATCCC,0.00443
